The values that follow come from PubChem BioAssay (EPA / NIEHS).

Calls of active or inactive are those of the source. How the source made its calls: active means hit-call score of the fitted dose curve at least 0.9, where 1 is the maximum; inactive means score below 0.9.

Test [1] can be described thus: APR_HepG2_NuclearSize_72hr: Apredica 72-hour HepG2 Assay for Nuclear Size (AID 2282925). The note with it: high-content imaging, actives raise or lower the signal. The method in brief: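 HepG2; cpd 0.39–200 uM, 10 conc, duplicate; 72 h; DMSO 0.5% v/v; fix 3.7% formaldehyde 30 min RT; Triton permeabilization; Hoechst 2 ug/mL; HCS imaging 20x; nuclear diameter; gain/loss fit vs DMSO.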

Test [2] is described as follows: ATG_CRE_CIS: Attagene CIS-FACTORIAL HepG2 Assay for human cAMP Responsive Element (CRE) binding protein 3 (AID 2282926). The conditions noted are these: HepG2 CRE cis-reporter, Attagene multiplexed mRNA; actives raise or lower the signal. A digest of the protocol:
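We dosed HepG2 cells bearing multiple cis-promoter reporter units for 24 h and measured reporter mRNA by RT-PCR with capillary electrophoresis detection. Bidirectional concentration-response fitting used DMSO as negative control.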

For test [3], the target named is CCAAT/enhancer-binding protein beta (Homo sapiens) (UniProt P17676). As to the kind of experiment: ATG_C_EBP_CIS: Attagene CIS-FACTORIAL HepG2 Assay for human CCAAT/Enhancer Binding Protein (C/EBP) beta (AID 2282927). The conditions noted are these: HepG2 Attagene cis-factorial transcription factor reporter; actives raise or lower the signal. A digest of the protocol: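 Changes in reporter mRNA, rather than exogenous chimeric receptor activity, reflect native C/EBP signalling in transfected HepG2 cells dosed for 24 h; transcripts are detected by RT-PCR and capillary electrophoresis.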
CCAAT/enhancer-binding protein beta (Homo sapiens), sequence (P17676 whole entry, looked up): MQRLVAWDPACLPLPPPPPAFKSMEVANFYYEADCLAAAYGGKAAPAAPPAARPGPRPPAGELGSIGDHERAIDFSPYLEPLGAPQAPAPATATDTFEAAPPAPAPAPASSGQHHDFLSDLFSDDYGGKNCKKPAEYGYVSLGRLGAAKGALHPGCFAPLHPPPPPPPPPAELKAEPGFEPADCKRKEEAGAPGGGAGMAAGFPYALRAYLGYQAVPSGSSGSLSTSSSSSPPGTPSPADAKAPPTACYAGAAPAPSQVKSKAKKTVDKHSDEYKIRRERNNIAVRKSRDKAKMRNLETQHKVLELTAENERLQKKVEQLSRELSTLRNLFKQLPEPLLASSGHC

Test [4] is described as follows: ATG_CMV_CIS: Attagene CIS-FACTORIAL HepG2 Assay for human CMV (Internal Marker) (AID 2282928).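 Further: endpoint acts as a background internal control marker rather than a target.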 The conditions noted are these: HepG2 CMV promoter reporter, transcription factor profiling; actives raise or lower the signal. The method in brief: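 CMV internal-marker background readout in transiently transfected HepG2 cells bearing cis-regulated reporter units. Reporter mRNA is measured 24 h after dosing by RT-PCR and capillary electrophoresis, with bidirectional fitting against DMSO.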

The nature of test [5]: ATG_DR4_LXR_CIS: Attagene CIS-FACTORIAL HepG2 Assay for human Liver X Receptor (LXR), DR4 submotif (AID 2282929). The note with it: HepG2 Attagene DR4 cis-reporter, mRNA transcription; actives raise or lower the signal. The method in brief: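 Transiently transfected HepG2 liver cells; cis-regulated reporters; 24 h dosing. RT-PCR plus CE read-out of reporter mRNA. DMSO baseline, bidirectional curve fitting.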

Test [6] deals with Aryl hydrocarbon receptor (Homo sapiens) (UniProt P35869). Description: ATG_Ahr_CIS: Attagene CIS-FACTORIAL HepG2 Assay for human Aryl Hydrocarbon Receptor (Ahr) (AID 2282930). The conditions noted are these: HepG2 AhR cis-factorial reporter transcription; actives raise or lower the signal. A digest of the protocol:
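HepG2, transient MRTU (cis) transfection, 24 h exposure. RNA → cDNA → PCR → 6-FAM primer extension → HpaI 2 h 37 C → CE. Fit: bidirectional, DMSO baseline.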

A short description of test [7]: ATG_AP_1_CIS: Attagene CIS-FACTORIAL HepG2 Assay for human Activator Protein 1 (AP-1) (AID 2282931). The conditions noted are these: HepG2 Attagene cis-factorial AP-1 reporter mRNA; actives raise or lower the signal. The method in brief: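 We transfected HepG2 cells transiently with a set of cis-regulated reporter transcription units, dosed them for 24 h, and quantified reporter mRNA via RT-PCR and capillary electrophoresis, scoring gain or loss of signal relative to DMSO.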

A short description of test [8]: ATG_BRE_CIS: Attagene CIS-FACTORIAL HepG2 Assay for human Bone Morphogenetic Protein (BMP) Response Element (BRE) (AID 2282933). The note with it: HepG2 BMP response element reporter, Attagene transcription factor profiling; actives raise or lower the signal. A digest of the protocol: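 Endogenous transcription factor activity at a BMP response element was monitored in transfected HepG2 cells 24 h after dosing. Fluorescent RT-PCR products were resolved by capillary electrophoresis, and activity was fitted in both directions versus DMSO.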

Test [9] deals with Retinoic acid receptor alpha (Homo sapiens) (UniProt P10276). Description: ATG_DR5_RAR_CIS: Attagene CIS-FACTORIAL HepG2 Assay for human Retinoic Acid Receptor Alpha (RARE), DR5 submotif (AID 2282934).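 On AC50: reporter responds to endogenous RAR alpha beta and gamma in HepG2 not RARA alone.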 The conditions noted are these: HepG2 Attagene cis-factorial RARE DR5 reporter, mRNA; actives raise or lower the signal. A digest of the protocol: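 HepG2, transient cis-reporter transfection, 24 h exposure. mRNA readout: RT-PCR, FAM label, HpaI cut, capillary electrophoresis. DMSO baseline, gain/loss fitting.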
Retinoic acid receptor alpha (Homo sapiens), sequence (P10276 whole entry, looked up): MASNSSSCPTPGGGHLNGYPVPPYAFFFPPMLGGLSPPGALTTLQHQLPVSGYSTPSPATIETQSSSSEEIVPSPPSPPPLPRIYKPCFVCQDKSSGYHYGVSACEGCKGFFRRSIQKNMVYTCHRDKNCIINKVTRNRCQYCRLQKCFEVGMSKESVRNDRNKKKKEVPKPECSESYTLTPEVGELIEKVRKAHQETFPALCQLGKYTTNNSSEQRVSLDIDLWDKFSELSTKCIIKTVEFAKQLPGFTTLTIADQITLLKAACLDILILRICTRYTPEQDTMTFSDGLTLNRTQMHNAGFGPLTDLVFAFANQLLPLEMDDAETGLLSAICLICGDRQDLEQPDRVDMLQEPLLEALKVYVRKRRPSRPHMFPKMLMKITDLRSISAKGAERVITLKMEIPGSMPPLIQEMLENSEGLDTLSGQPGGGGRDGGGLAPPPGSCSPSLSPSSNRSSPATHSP

Test [10] has as its target Transcription factor E2F1 (Homo sapiens) (UniProt Q01094). Description: ATG_E2F_CIS: Attagene CIS-FACTORIAL HepG2 Assay for human E2F Transcription Factor 1 (AID 2282935). The conditions noted are these: HepG2 Attagene cis-reporter, E2F reporter RNA transcripts; actives raise or lower the signal. A digest of the protocol: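 Cis-element reporter mRNA induction in transiently transfected HepG2, 24 h exposure. Activity fitted in both directions relative to DMSO negative control.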

The nature of test [11]: ATG_E_Box_CIS: Attagene CIS-FACTORIAL HepG2 Assay for human Enhancer Box (E-box) (AID 2282936). The note with it: HepG2 E-box cis-reporter transcription, actives raise or lower the signal. A digest of the protocol: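 Cells: HepG2 (human liver), transient MRTU transfection. Exposure 24 h. RNA → oligo(dT) RT → PCR → 6-FAM label → HpaI → CE. Activity fitted both directions relative to DMSO.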

Test [12] is described as follows: ATG_M_61_CIS: Attagene CIS-FACTORIAL HepG2 Assay for M61 Transcription Factor (Internal Marker) (AID 2282937). The conditions noted are these: HepG2 Attagene CIS-FACTORIAL M61 internal marker reporter; actives raise or lower the signal. A digest of the protocol:
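Multiplexed reporter mRNA assay, HepG2 human hepatoma cells, 24 h treatment. Signal: FAM-labelled, HpaI-digested RT-PCR fragments by CE. Fit: bidirectional, baseline DMSO.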

Test [13] can be described thus: ATG_EGR_CIS: Attagene CIS-FACTORIAL HepG2 Assay for human Early Growth Response 1 (EGR1) (AID 2282938). The conditions noted are these: HepG2 Attagene CIS-FACTORIAL EGR reporter mRNA; actives raise or lower the signal. A digest of the protocol: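 Multiplexed cis-reporter system in human hepatoma HepG2 cells, transiently transfected. Cells are dosed for 24 h; reporter transcripts are amplified, fluorescently tagged and sized by capillary electrophoresis, with DMSO as negative control.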

Test [14] is described as follows: ATG_ERE_CIS: Attagene CIS-FACTORIAL HepG2 Assay for Estrogen Response Element (ERE) (AID 2282940). The note with it: HepG2 ERE cis-reporter, Attagene RNA transcript; actives raise or lower the signal. A digest of the protocol:
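Cells used were human hepatoma HepG2, transfected with multiple reporter transcription units under cis-regulatory promoters. Reporter mRNA, read 24 h post-dosing via fluorescent RT-PCR products on capillary electrophoresis, was fitted bidirectionally relative to DMSO.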

For test [15], the target named is Hepatocyte nuclear factor 3-beta (Homo sapiens) (UniProt Q9Y261). Description: ATG_FoxA2_CIS: Attagene CIS-FACTORIAL HepG2 Assay for human Forkhead box A2 (FOXA2) (AID 2282942). The note with it: HepG2 cis-reporter transcription factor activity, 24 h; actives raise or lower the signal. A digest of the protocol: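 Multiplexed cis-element reporter assay in transiently transfected HepG2. Twenty-four hours post-dosing, RNA was reverse-transcribed, amplified, FAM-labelled, HpaI-digested and separated by CE. Activity gain or loss relative to DMSO.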
Hepatocyte nuclear factor 3-beta (Homo sapiens), sequence (Q9Y261 whole entry, looked up): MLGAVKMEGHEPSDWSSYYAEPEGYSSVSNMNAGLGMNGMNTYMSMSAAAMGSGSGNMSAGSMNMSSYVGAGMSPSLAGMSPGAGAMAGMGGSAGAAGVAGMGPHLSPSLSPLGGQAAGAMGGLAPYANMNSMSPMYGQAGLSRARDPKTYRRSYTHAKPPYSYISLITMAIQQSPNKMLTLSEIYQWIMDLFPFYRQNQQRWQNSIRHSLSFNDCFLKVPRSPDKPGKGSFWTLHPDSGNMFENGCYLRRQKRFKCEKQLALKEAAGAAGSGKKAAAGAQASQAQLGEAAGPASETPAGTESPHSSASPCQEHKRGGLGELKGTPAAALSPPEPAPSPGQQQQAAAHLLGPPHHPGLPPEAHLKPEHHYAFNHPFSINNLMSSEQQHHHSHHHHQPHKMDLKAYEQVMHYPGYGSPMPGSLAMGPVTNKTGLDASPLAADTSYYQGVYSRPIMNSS

Test [16] is described as follows: ATG_FoxO_CIS: Attagene CIS-FACTORIAL HepG2 Assay for human Forkhead box O (FoxO) (AID 2282943). The conditions noted are these: HepG2 Attagene cis-reporter, FoxO element, mRNA; actives raise or lower the signal. The method in brief:
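Human hepatoma HepG2 cells carry transiently introduced reporter transcription units controlled by cis promoter elements. Chemical treatment lasted 24 h, and mRNA signal was compared with DMSO.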

The nature of test [17]: ATG_GATA_CIS: Attagene CIS-FACTORIAL HepG2 Assay for human GATA Binding Protein (AID 2282944). The conditions noted are these: HepG2 GATA cis-element reporter, Attagene multiplex mRNA; actives raise or lower the signal. The method in brief:
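Endogenous transcription factor activity was captured through cis-promoter-driven reporters in transfected HepG2 cells. After 24 h exposure, reporter transcripts were quantified by RT-PCR with fluorescent capillary electrophoresis, and responses fitted both directions against DMSO.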

Test [18] in a line: ATG_M_19_CIS: Attagene CIS-FACTORIAL HepG2 Assay for M19 Transcription Factor (Internal Marker) (AID 2282939). The conditions noted are these: HepG2 Attagene CIS-FACTORIAL M19 internal marker reporter; actives raise or lower the signal. A digest of the protocol: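 Background-control endpoint from a multiplexed HepG2 reporter panel. Cells carrying cis-regulated reporter constructs are treated 24 h, then reporter transcripts are amplified, fluorescently labelled and sized by capillary electrophoresis. DMSO defines baseline.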

The nature of test [19]: ATG_Ets_CIS: Attagene CIS-FACTORIAL HepG2 Assay for human Erythroblast Transformation Specific (ETS) (AID 2282941). The conditions noted are these: HepG2 ETS cis-reporter transcription, actives raise or lower the signal. A digest of the protocol:
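HepG2 cells transfected with multiple cis-regulated reporter units measuring endogenous ETS-driven transcription, 24 h after dosing. Reporter mRNA quantified by RT-PCR with capillary electrophoresis; bidirectional fit relative to DMSO.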

A short description of test [20]: ATG_AP_2_CIS: Attagene CIS-FACTORIAL HepG2 Assay for human Activator Protein 2 (AP-2) (AID 2282932). The conditions noted are these: HepG2 AP-2 cis-reporter, Attagene transcription factor profiling; actives raise or lower the signal. A digest of the protocol:
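HepG2, transient MRTU transfection, cis-regulated reporters; 24 h compound exposure; RNA isolated, RT-PCR, 6-FAM labelling, HpaI digest, CE fluorescence. DMSO = negative control/baseline, bidirectional fit.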

Transcription factor E2F1 (Homo sapiens), sequence (Q01094 whole entry, looked up): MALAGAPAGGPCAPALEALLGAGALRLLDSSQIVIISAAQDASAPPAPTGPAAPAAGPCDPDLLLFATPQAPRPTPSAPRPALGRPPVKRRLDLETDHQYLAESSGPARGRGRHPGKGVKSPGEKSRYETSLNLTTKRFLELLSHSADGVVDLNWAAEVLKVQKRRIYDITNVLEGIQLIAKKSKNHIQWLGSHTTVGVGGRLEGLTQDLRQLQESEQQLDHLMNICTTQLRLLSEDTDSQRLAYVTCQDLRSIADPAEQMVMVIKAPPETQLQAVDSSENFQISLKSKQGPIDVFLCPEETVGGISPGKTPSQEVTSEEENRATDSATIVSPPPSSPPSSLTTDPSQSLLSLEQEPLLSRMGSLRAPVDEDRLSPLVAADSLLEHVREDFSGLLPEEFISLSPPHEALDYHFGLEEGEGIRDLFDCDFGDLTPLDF
Aryl hydrocarbon receptor (Homo sapiens), sequence (P35869 whole entry, looked up): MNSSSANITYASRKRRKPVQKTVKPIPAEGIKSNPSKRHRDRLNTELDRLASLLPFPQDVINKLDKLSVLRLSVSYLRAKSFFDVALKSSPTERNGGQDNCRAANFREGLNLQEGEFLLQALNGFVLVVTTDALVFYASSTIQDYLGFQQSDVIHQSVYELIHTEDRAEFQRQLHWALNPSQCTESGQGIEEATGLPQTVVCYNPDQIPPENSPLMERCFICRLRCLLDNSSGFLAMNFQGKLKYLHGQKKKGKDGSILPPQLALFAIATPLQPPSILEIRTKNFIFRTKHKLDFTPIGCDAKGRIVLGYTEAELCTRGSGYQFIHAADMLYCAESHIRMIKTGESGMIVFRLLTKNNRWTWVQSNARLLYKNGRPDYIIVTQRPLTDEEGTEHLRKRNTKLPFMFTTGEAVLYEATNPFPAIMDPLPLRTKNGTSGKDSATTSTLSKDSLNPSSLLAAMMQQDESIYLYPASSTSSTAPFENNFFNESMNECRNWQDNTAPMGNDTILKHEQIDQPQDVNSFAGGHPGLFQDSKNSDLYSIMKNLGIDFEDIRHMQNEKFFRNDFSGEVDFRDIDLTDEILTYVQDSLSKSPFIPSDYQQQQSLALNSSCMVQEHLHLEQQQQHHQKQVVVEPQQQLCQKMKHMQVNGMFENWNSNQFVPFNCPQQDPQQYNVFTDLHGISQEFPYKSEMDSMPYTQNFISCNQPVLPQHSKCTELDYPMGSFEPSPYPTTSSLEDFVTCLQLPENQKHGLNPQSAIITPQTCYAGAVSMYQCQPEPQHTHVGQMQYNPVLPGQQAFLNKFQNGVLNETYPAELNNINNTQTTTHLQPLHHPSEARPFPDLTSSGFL

For the compound `Oc1cccc(O)c1`, the compound was called inactive in test [1], in test [2], in test [3], in [4], in [5] and in test [6]. Moreover, the compound was called inactive in test [7], in test [9], in test [10], in test [11], in test [12] and in test [13]. For the same compound, the result in test [14], in test [15], in test [16] and in test [17] was inactive. In addition, the AC50 in [8] is 29.7 µM (active).

For `NC(=O)N(O)[C@@H]1C=C[C@H](Oc2cccc(Oc3ccc(F)cc3)c2)C1`, the compound was classed as inactive in [1], in test [3], in test [5], in test [6], in test [7] and in test [8]. Also, the result in [9], in [10], in test [11], in test [12], in test [18] and in [14] was inactive. In addition, the outcome in test [19], in [15], in test [16] and in test [17] was inactive. The figures for the AC50 in [2], in test [4] and in [13] were 22.6 µM (active), 7.56 µM (active) and 33 µM (active), respectively.

On to `CC(C)(C)CC(C)(C)c1ccc(O)c(-n2nc3ccccc3n2)c1`, for which the values for the AC50 in [1], in test [4] and in test [7] were 80.4 µM (active), 61.4 µM (active) and 58.3 µM (active), respectively. Also, the compound was called inactive in test [2], in test [3], in [5], in [6], in test [8] and in [9]. Also, the compound was classed as inactive in [10], in [11], in [12], in test [13], in test [18] and in test [14]. Further, the compound was called inactive in test [15], in test [16] and in test [17].

For `CCN(CC)CCNc1ccc(CNC=O)c2sc3ccc(OC)cc3c(=O)c12`, the outcome in test [1], in [4], in test [5], in test [6], in test [10] and in [11] was inactive. Moreover, the outcome in [12], in [13], in test [15], in test [16] and in test [17] was inactive. The AC50 was 0.53 µM (active) in test [2]; 0.879 µM (active) in test [3]; 0.216 µM (active) in [7]; 0.505 µM (active) in test [8]; 0.457 µM (active) in test [9]; 0.722 µM (active) in test [14]. Also, the concentration at half-maximal activity (AC50) in test [19] was 1.42 µM (active).

Consider `CC(=O)CC(C)(C)O`, for which the call in test [1], in test [2], in [3], in test [4], in test [5] and in test [7] was inactive. Further, the result in test [20], in test [8], in test [9], in test [10], in test [11] and in test [12] was inactive. The call in test [13], in test [14], in test [19], in [15], in test [16] and in [17] was inactive.

As to `Cc1cc(C)c(O)c(C)c1`, the call in test [1], in [2], in [3], in test [5], in [6] and in test [7] was inactive. Besides, the outcome in test [20], in test [8], in test [10], in [11], in test [12] and in test [13] was inactive. Also, the compound was called inactive in test [14], in test [15], in [16] and in [17]. Also, the AC50 in test [4] and in test [9] was 100 µM (active) in each case.

For orientation: AC50 means the midpoint of the concentration-response curve, whichever way the signal moves.
